Test results published in PubChem BioAssay AID1159580 (chemical genetic matrix, 2015).
Where “and” joins values, the source holds several entries; their conditions need not be identical. Equal entries are not always repeated. In all, about 5,500 compounds went through this assay and about 2,000 (36%) were called active. Inconclusive results (about 18%) are left out. Rule as the data show it: active = normalized growth mostly below about 0.91 (no sharp cut-off); inconclusive = no clear call, values can overlap the other calls; inactive = mostly above about 0.92. The list shows a part of the results.

Test: chemical genetic growth profiling, strain panel (AID 1159580);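 also: tested at 20 µM; growth read once vehicle control cultures reached saturation at 30 °C; 1 = growth at the plate median or of vehicle wells; lower values mean less growth of the strain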
Conditions: S. cerevisiae deletion strains, growth OD
[1] = locus YHR030C, strain SLT2, active compounds read low
[2] = locus YHR079C, strain IRE1, active compounds read low
[3] = locus YJL095W, strain BCK1, active compounds read low
[4] = locus YJR066W, strain TOR1, active compounds read low
[5] = locus YLR113W, strain HOG1, active compounds read low
[6] = locus YNL183C, strain NPR1, active compounds read low
[7] = locus YOR231W, strain MKK1, active compounds read low
[8] = locus YPL256C, strain CLN2, active compounds read low

Measured: normalized growth

C[C@H]1CC2C([C@@H](O)C[C@@]3(C)C2CC[C@]3(O)C(=O)COC(=O)CCC(=O)O)[C@@]2(C)C=CC(=O)C=C12 (some centres undefined)
inactive: [1] 0.999 | [2] 1.02 | [3] 1.02 | [4] 1 | [5] 1.04 | [6] 0.995 | [7] 1.06 | [8] 1.03

CC1=C2[C@H]3OC(=O)[C@@H](C)[C@@H]3CC[C@@]2(C)C=CC1=O
inactive: locus YAL013W, strain DEP1, active compounds read low 1.01 | locus YAL021C, strain ccr4, active compounds read low 0.97 | locus YAL026C, strain drs2, active compounds read low 0.968 | locus YAL030W, strain snc1, active compounds read low 0.982 | locus YBL061C, strain skt5, active compounds read low 0.968 | locus YBR009C, strain hhf1, active compounds read low 0.975 | locus YBR021W, strain FUR4, active compounds read low 0.972 | locus YBR023C, strain chs3, active compounds read low 0.953 | locus YBR171W, strain sec66, active compounds read low 0.962 | locus YBR229C, strain ROT2, active compounds read low 1.01 | locus YBR231C, strain swc5, active compounds read low 0.992 | locus YBR279W, strain paf1, active compounds read low 0.994 | locus YCL011C, strain gbp2, active compounds read low 0.979 | locus YCL016C, strain dcc1, active compounds read low 0.995 | locus YCL029C, strain bik1, active compounds read low 1.04 | locus YCL061C, strain MRC1, active compounds read low 0.976 | locus YCL069W, strain vba3, active compounds read low 0.967 | locus YCR088W, strain abp1, active compounds read low 0.976 | locus YDL005C, strain med2, active compounds read low 0.964 | locus YDL035C, strain GPR1, active compounds read low 1.02 | locus YDL040C, strain nat1, active compounds read low 0.979 | locus YDL074C, strain BRE1, active compounds read low 1.02 | locus YDL101C, strain DUN1, active compounds read low 1.02 | locus YDL185W, strain tfp1, active compounds read low 1.02 | locus YDL192W, strain arf1, active compounds read low 1.03 | locus YDR001C, strain nth1, active compounds read low 0.98 | locus YDR069C, strain doa4, active compounds read low 0.946 | locus YDR101C, strain arx1, active compounds read low 1.01 | locus YDR137W, strain rgp1, active compounds read low 0.972 | locus YDR159W, strain sac3, active compounds read low 0.941 | locus YDR162C, strain NBP2, active compounds read low 1.02 | locus YDR195W, strain ref2 0.953 | locus YDR297W, strain sur2, active compounds read low 0.968 | locus YDR318W, strain mcm21, active compounds read low 1.04 | locus YDR334W, strain swr1, active compounds read low 0.96 | locus YDR335W, strain msn5, active compounds read low 0.987 | locus YDR388W, active compounds read low 1.01 | locus YDR392W, strain spt3, active compounds read low 0.99 | locus YDR502C, strain sam2, active compounds read low 1.02 | locus YEL003W, strain gim4, active compounds read low 0.98 | locus YEL037C, strain rad23, active compounds read low 0.978 | locus YEL061C, strain CIN8 (second series), active compounds read low 0.972 | locus YEL061C, strain CIN8, active compounds read low 1.01 | locus YER015W, strain faa2, active compounds read low 0.974 | locus YER016W, strain bim1, active compounds read low 0.978 | locus YER110C, active compounds read low 1.02 | locus YER111C, strain swi4, active compounds read low 0.963 | locus YER155C, strain BEM2 (second series), active compounds read low 0.946 | locus YER155C, strain BEM2, active compounds read low 1 | locus YER167W, strain BCK2, active compounds read low 1.01 | locus YFR010W, strain ubp6, active compounds read low 0.953 | locus YGL078C, strain dbp3, active compounds read low 1.02 | locus YGL086W, strain mad1, active compounds read low 1.01 | locus YGL167C, strain pmr1, active compounds read low 0.963 | locus YGL173C, strain kem1, active compounds read low 0.974 | locus YGL227W, strain vid30, active compounds read low 0.984 | locus YGL240W, strain doc1, active compounds read low 0.963 | locus YGL248W, strain PDE1, active compounds read low 1.03 | locus YGL253W, strain hxk2, active compounds read low 0.98 | locus YGR078C, strain PAC10, active compounds read low 1.02 | locus YGR135W, strain pre9, active compounds read low 1.03 | locus YGR229C, strain SMI1, active compounds read low 1.05 | locus YGR252W, strain gcn5, active compounds read low 0.991 | locus YHR013C, strain ard1, active compounds read low 0.956 | locus YHR027C, strain rpn1, active compounds read low 0.986 | [1] 0.981 | locus YHR079C, strain IRE1 (second series), active compounds read low 1.02 | [2] 1 | locus YHR094C, strain hxt1, active compounds read low 1.03 | locus YHR129C, strain ARP1, active compounds read low 1.01 | locus YHR142W, strain chs7, active compounds read low 0.98 | locus YHR200W, strain rpn10, active compounds read low 1.01 | locus YIL066C, strain RNR3, active compounds read low 1.02 | locus YIL073C, strain SPO22, active compounds read low 1.06 | locus YIL125W, strain kgd1, active compounds read low 1.02 | locus YIR030C, strain dcg1, active compounds read low 1.02 | locus YJL092W, strain hpr5, active compounds read low 0.975 | locus YJL095W, strain BCK1 (second series), active compounds read low 0.964 | [3] 1.03 and 0.993 | locus YJL115W, strain asf1, active compounds read low 0.973 | locus YJL129C, strain trk1, active compounds read low 0.962 | locus YJL134W, strain LCB3, active compounds read low 1.01 | locus YJL154C, strain vps35, active compounds read low 0.98 | locus YJL164C, strain tpk1, active compounds read low 0.984 | locus YJL166W, strain qcr8, active compounds read low 0.969 | locus YJL168C, strain set2, active compounds read low 1.02 | locus YJL187C, strain SWE1 (second series), active compounds read low 1.02 | locus YJL187C, strain SWE1, active compounds read low 0.966 | locus YJR043C, strain POL32, active compounds read low 1.01 | [4] 0.956 | locus YJR075W, strain HOC1, active compounds read low 1.02 | locus YKL009W, strain mrt4, active compounds read low 1.03 | locus YKL068W, active compounds read low 0.995 | locus YKL085W, strain MDH1 (second series), active compounds read low 1.02 | locus YKL085W, strain MDH1, active compounds read low 1.02 | locus YKL160W, strain elf1, active compounds read low 0.994 | locus YKL190W, strain CNB1, active compounds read low 1.01 | locus YKR001C, strain vps1, active compounds read low 1.03 | locus YKR026C, strain gcn3, active compounds read low 0.965 | locus YKR091W, strain srl3, active compounds read low 0.983 | locus YLL001W, strain dnm1, active compounds read low 0.996 | locus YLL026W, active compounds read low 0.995 | locus YLL041C, strain sdh2, active compounds read low 0.998 | locus YLR027C, strain aat2, active compounds read low 0.979 | locus YLR039C, strain RIC1, active compounds read low 1.04 | locus YLR058C, strain SHM2, active compounds read low 1.02 | locus YLR102C, strain apc9, active compounds read low 1.03 | [5] 0.963 | locus YLR221C, strain rsa3, active compounds read low 0.959 | locus YLR258W, strain gsy2, active compounds read low 0.985 | locus YLR262C, strain YPT6 (second series), active compounds read low 0.997 | locus YLR262C, strain YPT6, active compounds read low 1.06 | locus YLR268W, strain sec22, active compounds read low 1.02 | locus YLR320W, strain mms22, active compounds read low 0.978 | locus YLR342W, strain FKS1 (second series), active compounds read low 1.01 | locus YLR342W, strain FKS1, active compounds read low 0.974 | locus YLR357W, strain rsc2, active compounds read low 0.948 | locus YLR370C, strain arc18, active compounds read low 0.977 | locus YLR371W, strain rom2, active compounds read low 1.01 | locus YLR384C, strain iki3, active compounds read low 0.96 | locus YLR418C, strain cdc73, active compounds read low 1.03 | locus YML016C, strain PPZ1, active compounds read low 1.02 | locus YML032C, strain rad52, active compounds read low 1.02 | locus YML120C, strain ndi1, active compounds read low 1.01 | locus YML124C, strain tub3, active compounds read low 1.02 | locus YMR058W, strain fet3, active compounds read low 0.977 | locus YMR078C, strain ctf18, active compounds read low 1.04 | locus YMR125W, strain sto1, active compounds read low 0.968 | locus YMR129W, active compounds read low 0.997 | locus YMR205C, strain PFK2, active compounds read low 0.982 | locus YMR223W, strain ubp8, active compounds read low 1.01 | locus YMR231W, strain pep5, active compounds read low 0.973 | locus YMR263W, strain SAP30, active compounds read low 1.02 | locus YMR307W, strain GAS1, active compounds read low 1.05 | locus YNL067W, strain RPL9B, active compounds read low 1.02 | locus YNL071W, strain lat1, active compounds read low 0.994 | locus YNL153C, strain GIM3, active compounds read low 1.03 | [6] 0.951 | locus YNL209W, strain ssb2, active compounds read low 0.981 | locus YNL233W, strain BNI4, active compounds read low 1.02 | locus YNL248C, strain rpa49, active compounds read low 0.962 | locus YNL250W, strain rad50, active compounds read low 1.04 | locus YNL271C, strain bni1, active compounds read low 1.02 | locus YNL298W, strain CLA4, active compounds read low 1.03 | locus YNL307C, strain MCK1, active compounds read low 1.03 | locus YNL322C, strain KRE1 (second series), active compounds read low 0.954 | locus YNR049C, strain mso1, active compounds read low 0.983 | locus YNR052C, strain pop2, active compounds read low 1.01 | locus YOL012C, strain htz1 0.992 | locus YOL147C, strain pex11, active compounds read low 1.02 | locus YOR001W, strain rrp6, active compounds read low 0.939 | locus YOR061W, strain CKA2, active compounds read low 1.02 | locus YOR069W, strain VPS5, active compounds read low 1.01 | locus YOR070C, strain gyp1, active compounds read low 0.984 | locus YOR080W, strain dia2, active compounds read low 0.97 | locus YOR083W, strain WHI5, active compounds read low 1.01 | locus YOR106W, strain vam3, active compounds read low 1 | locus YOR136W, strain idh2, active compounds read low 1.01 | locus YOR144C, strain elg1, active compounds read low 1.02 | locus YOR184W, strain ser1, active compounds read low 1.03 | [7] 0.965 | locus YOR265W, strain rbl2, active compounds read low 0.99 | locus YOR270C, strain vph1, active compounds read low 0.926 | locus YOR290C, strain snf2, active compounds read low 0.982 | locus YOR316C, strain cot1, active compounds read low 1.02 | locus YPL051W, strain arl3, active compounds read low 0.987 | locus YPL078C, strain atp4, active compounds read low 0.988 | locus YPL106C, strain sse1, active compounds read low 0.96 | locus YPL240C, strain hsp82, active compounds read low 0.964 | locus YPL241C, strain CIN2, active compounds read low 1.01 | [8] 0.977 | locus YPR119W, strain clb2, active compounds read low 1.01 | locus YPR141C, strain kar3, active compounds read low 1.02 | locus YPR163C, strain tif3, active compounds read low 1.03 | locus YPR167C, strain met16, active compounds read low 1.02 | strain wtn01, active compounds read low 1
